Calls of active or inactive are those of the source. The call rests on the fitted dose curve; in most records, active means well fitted curve in the direction sought with a large enough effect; inconclusive means small, poorly fitted or top-dose-only effect, or another doubt; inactive means no such curve, though single readings can be large; an effect the other way counts as inactive or inconclusive.
biological target: Cytochrome P450 3A4 (Homo sapiens) (UniProt P08684); test: qHTS Assay for Activators of Cytochrome P450 3A4 (AID 885); conditions: recombinant CYP3A4, Luciferin-PPXE luminescence, 60 min; series mostly up to 57.1 µM; further: nearly all actives have a fitted effect of over 65% in size
Sequence (P08684 whole entry, looked up): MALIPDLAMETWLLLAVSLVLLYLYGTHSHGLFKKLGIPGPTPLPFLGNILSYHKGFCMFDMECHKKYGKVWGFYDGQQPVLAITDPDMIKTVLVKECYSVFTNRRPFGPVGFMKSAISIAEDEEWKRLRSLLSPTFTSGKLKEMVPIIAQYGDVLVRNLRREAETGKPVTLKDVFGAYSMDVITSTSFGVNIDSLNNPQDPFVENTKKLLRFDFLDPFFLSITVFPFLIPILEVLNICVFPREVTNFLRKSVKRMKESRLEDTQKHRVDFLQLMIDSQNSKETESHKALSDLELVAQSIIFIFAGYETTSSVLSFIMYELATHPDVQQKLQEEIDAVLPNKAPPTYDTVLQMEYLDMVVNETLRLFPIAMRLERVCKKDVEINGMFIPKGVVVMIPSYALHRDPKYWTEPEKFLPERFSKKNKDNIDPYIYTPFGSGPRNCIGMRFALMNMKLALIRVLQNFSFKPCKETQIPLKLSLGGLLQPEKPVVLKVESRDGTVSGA
Outline: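 Signal was normalized against complete inhibition by 57 uM ketoconazole. The reaction used 20nM CYP3A4 with 25uM Luciferin-PPXE, 10-min compound preincubation and a 60-min NADPH-supported step at RT.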

Potency, inactive:
CC1(C)C=Cc2c(cc3occ(-c4ccc5c(c4)OCO5)c(=O)c3c2O)O1
O=c1cc(-c2ccc(O)cc2)oc2cccc(O)c12
c1ccc(-c2csc(-c3nc4ccccc4[nH]3)n2)cc1
COc1c2ccoc2c(OC)c2oc(=O)ccc12

test system: not listed separately; test: Confirmation and Secondary Assay for Modulators of Hemoglobin Beta Chain Splicing at IVS2 654 locus (AID 910); conditions: HeLa EGFP-654 splicing reporter, GFP fluorescence, 48 h; series mostly up to 46.1 µM;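 further: per-well total GFP intensity by laser scanning cytometry after 2-day treatment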
Outline: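 HeLa cells stably carrying EGFP interrupted by mutant beta-globin IVS2-654 intron (CMV-driven) were treated with compound for 2 days at 37C; corrected splicing was scored as total peak GFP intensity per well (488 nm excitation, 500-520 nm emission).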

outcome, inactive:
COc1ccc2c(=O)ccoc2c1
NC(Cc1cnc[nH]1)C(=O)Nc1ccc2ccccc2c1 (configuration not stated)
COc1ccc2cc1Oc1ccc(cc1)CC1c3cc(c(OC)cc3CCN1C)Oc1c(OC)c(OC)cc3c1C(C2)N(C)CC3 (configuration not stated)
CC(=O)OCC(=O)[C@@]1(O)CCC2C3CCC4=CC(=O)CC[C@]4(C)C3C(=O)C[C@]21C (some centres not stated)
COc1c2ccoc2cc2oc(C)cc(=O)c12
COC(=O)CC1C(C)(C)C(=O)C2CC3C4=CC(=O)OC(c5ccoc5)[C@]4(C)CCC3[C@@]1(C)C2=O (some centres not stated)
CC(=O)OC1CC2C(C)(C)C(=O)CC[C@]2(C)C2CC[C@]3(C)C(=CC(=O)OC3c3ccoc3)[C@]12C (some centres not stated)
O=C(O)C(S)[C@@H](S)C(=O)O (some centres not stated)
COc1cc2ccc(=O)oc2c(OC)c1OC
NC(=O)c1ccc[n+]([C@@H]2OC(COP(=O)([O-])OP(=O)(O)OCC3OC(n4cnc5c(N)ncnc54)C(O)C3O)C(O)C2O)c1 (some centres not stated)
CN(N=O)C(=O)N[C@H]1C(O)C(O)C(CO)O[C@@H]1O (some centres not stated)
O=c1[nH]cnc2c1ncn2C1CC(O)C(CO)O1 (configuration not stated)
COc1cc(OC)c2c(=O)c(-c3ccccc3)coc2c1
